# According to PubChem BioAssay AID588397 (National Center for Advancing Translational Sciences (NCATS), 2011):
# “And” between values parts separate entries of the source, which are not always exact repeats. Equal entries are not always repeated. About 1,000 (77%) of roughly 1,300 compounds were called active. Not shown: some 7% with an inconclusive outcome. So high a share suggests a set chosen from earlier hits. The list shows a part of the results. Unmarked numbers belong to inactive results. Calls follow the shape of the dose curve; as a rule, active = well fitted inhibition curve with a large enough effect; inconclusive = small, poorly fitted or top-dose-only effect; inactive = no such curve, though single readings can be large or run the other way.
# Assay: qHTS of small molecules that selectively kill Giardia lamblia: Hit Validation.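 Also: viability measured as ATP content by luminescence so killing lowers signal; trophozoites exposed to compounds for 48 h anaerobically at 37 °C; nearly all actives have a fitted effect of over 65% in size.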
# Conditions: Giardia lamblia trophozoite viability, dose-response; series mostly up to 38.3 µM; activity change, negative = killing: at the top concentration
# Summary of the method: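 Media and compound were dispensed first, then trophozoites at 100 cells/well; plates sat 48 hrs at 37 deg C without oxygen before ATP luminescence reagent was added and read after 15-30 min at room temperature.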
# % is scaled to controls: 0 for no effect and ±100 for the full control effect; potency is read from the fitted curve at half-maximal effect.
SMILES,Potency,"activity change, negative = killing [%]"
O=C1c2cc(F)ccc2-n2c1nc1ccccc1c2=O,1.83 µM (active),–
O=C(COC(=O)c1ccc(Br)o1)Nc1ncc([N+](=O)[O-])s1,2.31 µM (active),–
O=C(Nc1cccnc1)c1ccc([N+](=O)[O-])o1,1.3 µM (active),–
O=C(Nc1ncc([N+](=O)[O-])s1)C1COc2ccccc2O1 (stereo not drawn),0.29 µM (active),–
COc1ccc(-n2nc([N+](=O)[O-])c(=NCCc3ccc(OC)c(OC)c3)n2O)cc1,1.16 µM (active),–
Cc1cccc(NC(=O)N2CCN(Cc3ccc4c(c3)OCO4)CC2)c1C,–,-17.8
Cc1cc(C(=O)COC(=O)c2cccc(NS(C)(=O)=O)c2)c(C)n1CC1CCCO1 (stereo not drawn),4.1 µM (active),–
CCOC(=O)N/N=C\c1ccc([N+](=O)[O-])s1,4.1 µM (active),–
O=C(/C=C/c1ccc([N+](=O)[O-])s1)N1CCN(c2ccccc2)CC1,1.45 µM (active),–
Cc1ccc(-c2cnc3cc(C)nn3c2)cc1,5.79 µM (active),–
Cc1cccc(NC(=O)c2ccc([N+](=O)[O-])o2)c1C,1.83 µM (active),–
CC(=O)Nc1ccc(S(=O)(=O)NCCC(=O)N2CCN(c3ccccc3Cl)CC2)cc1,–,-25.3
Cc1ncc([N+](=O)[O-])n1CCN1C(=O)c2ccccc2C1=O,0.65 µM (active),–
O=c1c([N+](=O)[O-])cccn1Cc1ccccc1Cl,4.1 µM (active),–
C[C@@H]1[C@H]2[C@@H](O[C@@H]3O[C@H](CO)[C@@H](O)[C@H](O)[C@H]3O)OC=C(C(=O)O)[C@H]2C[C@@H]1O,–,-3.42
Cc1ccccc1C(=O)N/N=C/c1ccc([N+](=O)[O-])s1,1.45 µM (active),–
COc1ccc(C(=O)c2c(C)oc3cc([N+](=O)[O-])c(O)c([N+](=O)[O-])c23)cc1,1.83 µM (active),–
CN(C)c1nc(=Nc2cccc(Cl)c2)ss1,11.6 µM (active),–
CCn1nc(-c2ccccc2C)nc2c(=O)n(C)c(=O)nc1-2,0.103 µM (active),–
O=C(Nc1cccc(NC(=O)c2ccccc2Cl)c1)c1ccc([N+](=O)[O-])o1,0.41 µM (active),–
CCc1ccc(S(=O)(=O)Nc2ccc(-c3ccc4nnc(C)n4n3)cc2)s1,–,-30
CCc1nc2cc([N+](=O)[O-])c([N+](=O)[O-])cc2[nH]1,6.5 µM (active),–
NS(=O)(=O)c1ccc(Nc2ncccc2[N+](=O)[O-])cc1,0.41 µM (active),–
Clc1ccc2c(N/N=C/c3cccc(Br)c3)ccnc2c1,1.45 µM (active),–

SMILES,Potency,"activity change, negative = killing [%]"
O=[N+]([O-])c1nn(-c2ccc(Cl)cc2)n(O)c1=NCc1ccccc1,9.18 µM (active),–
O=C(O)c1cccc(CN2C(=O)S/C(=C/c3ccccc3[N+](=O)[O-])C2=O)c1,–,-35.3
CN(C)CCCn1cnc2c(c1=N)C(c1ccccc1)c1ccc3ccccc3c1O2 (stereo not drawn),20.5 µM (active),–
CN(C)c1cc(NC(=O)CNC(C)(C)CC(C)(C)C)c2ccccc2n1,1.03 µM (active),–
Cc1ccc(-n2nc3c(N4CCC(C(=O)NCc5cccc(F)c5)CC4)nnc(C)c3c2C)cc1,–,-12.7
O=C(NCCCO)c1cc([N+](=O)[O-])cc2c1C=Cc1ccccc1O2,11.6 µM (active),–
N#Cc1c(NC(=O)c2ccc([N+](=O)[O-])o2)sc2c1CCC2,0.365 µM (active),–
Cc1ncc([N+](=O)[O-])n1CCOC(=O)c1ccccc1,1.03 µM (active),–
O=C(c1ccc([N+](=O)[O-])o1)N1CCN(Cc2ccccc2)CC1,6.5 µM (active),–
Cc1ccccc1/C=N/Nc1ccnc2cc(Cl)ccc12,0.326 µM (active),–
CCCn1c(NC(=O)c2ccc([N+](=O)[O-])o2)nc2ccccc21,1.3 µM (active),–
O=C(Nc1nc2cc3c(cc2s1)OCCO3)c1ccc([N+](=O)[O-])o1,0.579 µM (active),–
COc1ccc(-n2nc([N+](=O)[O-])c(=NCCCN3CCCC3=O)n2O)cc1,2.05 µM (active),–
Cc1ccc(S(=O)(=O)N2[C@@H](c3ccccc3)C(C(=O)O)=CC[C@H]2c2cccc(Cl)c2)cc1,0.103 µM (active),–
N#Cc1sc(NCc2cccc(Cl)c2)nc1Cl,23.1 µM (active),–
CC(Oc1cccnc1[N+](=O)[O-])C(=O)Nc1cccc(Cl)c1 (stereo not drawn),3.65 µM (active),–
COc1ccc(OC)c(/C=C/c2ccc3ccccc3n2)c1,–,-32.6
COc1ccc(/C=C/c2ccc3ccccc3n2)c(OC)c1,2.31 µM (active),–
Cc1ccc(NCC(=O)N/N=C\c2ccc([N+](=O)[O-])o2)cc1,0.65 µM (active),–
O=C(COc1cccnc1[N+](=O)[O-])NCc1cccs1,8.18 µM (active),–
O=[N+]([O-])c1cn(-c2nc(-c3ccco3)cc(C(F)(F)F)n2)cn1,2.59 µM (active),–
CC(NC(=O)C12CC3CC(CC(C3)C1)C2)C(=O)NN=Cc1ccc([N+](=O)[O-])o1 (stereo not drawn),1.83 µM (active),–
COc1ccc(OCc2cc(C(=O)N(C)Cc3cc(C4CC4)n[nH]3)no2)c(Cl)c1,–,-16.1
Cc1cnc([N+](=O)[O-])n1CCOC(=O)NC(=O)c1ccccc1,0.918 µM (active),–

SMILES,Potency,"activity change, negative = killing [%]"
O=c1[nH][nH]c(-c2ccccc2)c1C=Nc1ccc(OC(F)(F)F)cc1,–,-6.83
O=C(Cn1ccnc1[N+](=O)[O-])NCc1ccccc1,1.3 µM (active),–
O=[N+]([O-])c1cc2cccnc2c2ncccc12,1.83 µM (active),–
CCC(Oc1ccccc1)C(=O)Nc1ncc([N+](=O)[O-])s1 (stereo not drawn),0.103 µM (active),–
Cc1ccc(CN=c2c([N+](=O)[O-])nn(-c3cccc(C)c3)n2O)cc1,18.3 µM (active),–
Cc1ccccc1OCC(=O)N/N=C/c1ccc([N+](=O)[O-])o1,0.516 µM (active),–
CN(C(=O)c1cc([N+](=O)[O-])ccc1NCc1cccnc1)c1ccccc1,–,-18
O=C(NN1C(=O)c2ccccc2NC1c1ccc([N+](=O)[O-])o1)c1ccc([N+](=O)[O-])cc1 (stereo not drawn),2.05 µM (active),–
Cc1c(Nc2nc3ccccc3n3cnnc23)cccc1[N+](=O)[O-],9.18 µM (active),–
Cc1ccc(C(=O)c2c3ccc([N+](=O)[O-])cc3[n+]([O-])n2CCC(N)=O)cc1,6.5 µM (active),–
NC(=O)c1ccc(Nc2ccc([N+](=O)[O-])cc2[N+](=O)[O-])cc1,2.9 µM (active),–
COc1nn(C(C)C(=O)N2N=C(C(F)F)CC2(O)C(F)F)cc1[N+](=O)[O-] (stereo not drawn),0.46 µM (active),–
Cc1cc(C(=O)N/N=C/c2ccc([N+](=O)[O-])s2)c2ccccc2n1,2.9 µM (active),–
CCc1ccc(-c2nc3c(=O)n(C)c(=O)nc-3n(CC)n2)cc1,0.183 µM (active),–
Cc1ccc(CSc2nc3ccncc3[nH]2)cc1,0.259 µM (active),–
CCOC(=O)c1ccc(NS(C)(=O)=O)cc1,–,-33.5
O=C(Nc1c(Cl)ccc2nsnc12)c1ccc([N+](=O)[O-])o1,1.3 µM (active),–
COCCn1c(C)cc(C(=O)COc2cccnc2[N+](=O)[O-])c1C,1.3 µM (active),–
Cc1cnc([N+](=O)[O-])n1CCOC(=O)NC(=O)c1ccccc1Cl,1.16 µM (active),–
O=[N+]([O-])c1nn(-c2ccccc2)[n+]([O-])c1N1CCN(c2ccccc2)CC1,1.3 µM (active),–
Cc1ncc([N+](=O)[O-])n1CCOC(=O)NC(Nc1ccc(F)cc1)C(Cl)(Cl)Cl (stereo not drawn),0.46 µM (active),–
CN1CCN(c2ccc(NC(=O)c3ccc([N+](=O)[O-])o3)cc2Cl)CC1,1.3 µM (active),–
Cc1nc2cc(NC(=O)c3ccc([N+](=O)[O-])s3)ccc2s1,0.65 µM (active),–
Cc1ccc(C(=O)NC(=O)OCCn2c(C)cnc2[N+](=O)[O-])cc1,0.183 µM (active),–

SMILES,Potency,"activity change, negative = killing [%]"
Cc1cc(C(=O)N/N=C/c2ccc([N+](=O)[O-])o2)c(C)o1,0.579 µM (active),–
Cc1nc([N+](=O)[O-])cn1-c1nc2ccccn2c1[N+](=O)[O-],1.83 µM (active),–
c1coc(-c2nc3cc4ccccc4cc3nc2-c2ccco2)c1,3.65 µM (active),–
O=C(O)c1cc2ccccc2c(N=Nc2cccnc2)c1O,2.05 µM (active),–
Cc1oc2c(c1C(=O)N1CCC(C)CC1)C(=O)c1ccccc1C2=O,3.65 µM (active),–
Cc1ccc(NC(=O)COc2cccnc2[N+](=O)[O-])cc1S(=O)(=O)N1CCCCC1,4.1 µM (active),–
COc1ccccc1NS(=O)(=O)c1cccc(C(=O)N/N=C/c2ccc([N+](=O)[O-])o2)c1,4.1 µM (active),–
Cc1ccc(C)c(-c2nnc(NC(=O)c3ccc([N+](=O)[O-])o3)o2)c1,0.516 µM (active),–
Cc1ccnc(NC(=O)c2ccc([N+](=O)[O-])s2)c1,3.65 µM (active),–
Cc1ccc(CCNC(=O)CN2C(=O)COc3ccc(S(=O)(=O)N4CCOCC4)cc32)cc1,–,-1.26
CCS(=O)(=O)N1Cc2ccccc2CC1C(=O)Nc1ccccc1OC (stereo not drawn),–,-4.77
O=[N+]([O-])c1nn(-c2ccc3c(c2)OCCO3)n(O)c1=NCc1ccccc1Cl,4.6 µM (active),–
O=C(CCCn1cnc([N+](=O)[O-])n1)Nc1cccc(Cl)c1Cl,3.65 µM (active),–
COc1cc(C2CC(=O)Oc3cc(C)c(Cl)c(C)c32)cc(OC)c1OC (stereo not drawn),–,-5.49
COc1cc2c3c(c1OC)C1(C=CC(=NNC(N)=O)C=C1)CC3N(C(C)=O)CC2 (stereo not drawn),–,8.72
CC1CCN(c2ccc(-c3ccc(NC(=O)C(F)(F)F)cc3)nn2)CC1,1.83 µM (active),–
CCNc1nc(NCC)nc(-n2nc(C)cc2C)n1,–,-58.2
COc1ccc(C(=O)c2c3ccccc3[n+]([O-])n2CCCN)cc1,1.03 µM (active) and 3.26 µM (active),–
O=C(Cc1ccc(Br)cc1)Nc1ncc([N+](=O)[O-])s1,0.23 µM (active),–
Cn1nc(N)c2c(-c3ccccc3)c(C#N)c(N)nc21,4.6 µM (active),–
CCCC/C=C/C(NC(=O)c1ccc(C(=O)OC)cc1)c1ccccc1 (stereo not drawn),–,2.61
